“And” between values parts separate entries of the source, which are not always exact repeats. Identical values can stand only once. The campaign covered roughly 360,000 compounds. About 2,100 (0.58%) were called active.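 Rule for the calls: active = inhibition at 20 µM, scaled to each plate's controls, above about 33% (limit read from the data); inactive = the rest.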 Shown is part of a subset that was picked to be rich in actives.
Molecular target: 26S proteasome non-ATPase regulatory subunit 14 (Homo sapiens) (UniProt O00487)
Sequence (O00487 whole entry, looked up): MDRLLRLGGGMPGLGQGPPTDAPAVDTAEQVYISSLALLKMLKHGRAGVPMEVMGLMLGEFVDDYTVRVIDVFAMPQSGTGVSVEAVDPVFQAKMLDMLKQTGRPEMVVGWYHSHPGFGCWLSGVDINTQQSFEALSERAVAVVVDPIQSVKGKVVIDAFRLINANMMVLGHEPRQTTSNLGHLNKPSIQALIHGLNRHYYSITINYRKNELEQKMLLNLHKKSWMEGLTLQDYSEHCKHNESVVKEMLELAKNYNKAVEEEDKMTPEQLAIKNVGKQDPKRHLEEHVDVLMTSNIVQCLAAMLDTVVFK
Assay: inhibition of 26S proteasome subunit Rpn11 – biochemical, fluorescence polarization, uHTS, primary screen (AID 588493)
Details: human 26S proteasome, Ub4-pepOG fluorescence polarization; at 20 µM; stronger effect = higher value; 20S core pre-blocked with epoxomicin

inhibition, active:
CC(C)CC1C(=O)N(Cc2cn(Cc3ccco3)nn2)CCS(=O)(=O)N1Cc1ccc(-c2ccc(Cl)c(Cl)c2)cc1 (stereo unspecified) 59.9%
Cc1cc(/C=N/Nc2ccc([N+](=O)[O-])cn2)c(C)n1-c1cccc(C(=O)O)c1 49%
COc1ccc(CNC(=O)c2nnn(CC(=O)Nc3cc(C)cc(C)c3)c2N)cc1 58.1%
CC(C)(C)NC(=O)CSC(=Nc1ccccc1F)NC#N 45.6%
C/C(=N/Nc1nc(-c2ccccc2)c(CC(=O)O)s1)c1ccccc1 57.8%
CCCCCCSc1ccc([C@@H]2[C@H]3C(=O)N(CC)C(=O)[C@H]3[C@]3(C(=O)OC)CCCCN23)cc1 40.3%
CCCCCCCCCCOC(=O)Cn1c(COc2cccc(OC)c2)[n+](C)c2ccccc21 33%
C=CC[n+]1c(-c2ccc(C)cc2)csc1NNC(=O)Nc1ccccc1 42.6%
CCCOc1ccc(Cn2c(O)cc(=O)[nH]c2=O)cc1 65.3%
Cc1ccc(Nc2ccccc2N)cc1 53%
CCC(C)Cn1c(O)cc2nn(-c3nc4ccccc4s3)c(=O)c-2c1C (stereo unspecified) 95.3%
CCOc1cc(/C=C2\SC(N3CCCCC3)=NC2=O)ccc1O 46.9%
O=C(O)c1ccc(NN=CC2=C(N3CCOCC3)/C(=C/c3ccccc3)CC2)cc1 51.4%
Oc1c(CN2CCCC2)cc(COCc2ccccc2)c2cccnc12 49.9%
COC(=O)c1ccc(OCC(=O)NC(C)(C)C)cc1 62.8%

inhibition, inactive:
CCCCC(=O)Nc1nc(C)c(-c2csc(Nc3ccc(Cl)cc3)n2)s1 13.9%
CCCNC(=O)CCn1nc(-c2ccccc2)c2ccccc2c1=O -1.2%
CCCCOC(=O)c1ccc(NC(c2ccc(C)cc2)P(=O)(OC)OC)cc1 (stereo unspecified) -3.9%
Cc1ccc(OCC(=O)NCCCNC(=O)c2cccnc2)cc1C 0.1%
CC(=NCc1ccc2c(c1)OCO2)C1=C(O)c2ccccc2C1=O -6.8%
CCC(=O)Nc1ccc2nc(C)n(Cc3ccccc3Cl)c(=O)c2c1 -7.7%
COc1ccc(NC(=O)CN(C)C(=O)c2cc(C)oc2C)cc1 -18.9%
COc1ccc(CNC(=O)C(C)n2nc(C)c3c(C)n(-c4ccccc4)nc3c2=O)c(OC)c1 (stereo unspecified) 0%
CCC(=O)N(CCc1ccccc1)Cc1cc2cc(C)ccc2[nH]c1=O -6.2%
COC(=O)c1ccc(C(NC(=O)OCc2ccccc2)/C(F)=C/[C@@H](C)C(=O)O)cc1 (stereo partly specified) -4.9%
O=C(OCC(=O)N1CCOCC1)c1ccc(N2CCOCC2)c([N+](=O)[O-])c1 1.7%
COCCCNC(=S)N1CCN(c2nc(-c3cccc(OC)c3)cs2)CC1 5.4%
CC(=O)c1sc(N)nc1C -7.7% and -13.1%
O=C1C=C(c2cccc(Cl)c2O)C[C@@H](c2ccc(F)cc2)C1 -0.6%
COc1cccc(CN2C(=O)CCC2(C)C(=O)NC2CCCCCC2)c1 (stereo unspecified) 3.5%
CCOC(=O)c1cc(-c2sc(NC(=O)c3ccccc3)nc2C)n(Cc2ccccc2)n1 5.8%
CCn1c(/C=N/NC(=O)c2ccc(OC)cc2)nc2ccccc21 -5.8%
COc1cccc(Nc2nnc(SCC(=O)N3CC(=O)Nc4ccccc43)s2)c1 0.5%
CCOc1ccc(-c2nc(C)sc2CC(=O)O)cc1 -1.6%
Cc1ccc(S(=O)(=O)N[C@@H](Cc2ccccc2)C(=O)N2CCC(C(=O)N[C@H](C(=O)O)C(C)O)CC2)cc1 (stereo partly specified) -7.8%
O=C(Nc1ccc(-c2cscn2)cc1)C1CCCN(Cc2ccc(CO)o2)C1 (stereo unspecified) -1.3%
CCc1ccc2[nH]c(=O)c(Cc3ccccc3)c(O)c2c1 -4.6%
NC(=O)Cc1ccc2sc(-c3ccccc3)nc2c1 4.7%
CCS(=O)(=O)c1ccc(-c2cccc(NC(=O)c3ccc(Br)o3)c2)nn1 -4.8%
CN(Cc1ccccc1F)c1cc2c(c3c1ccn3C)C1CCC2O1 (stereo unspecified) 7.9%
CC(C)C1N=C2c3ccccc3N=C(SCC(=O)c3ccc(O)c(O)c3)N2C1=O (stereo unspecified) -6.6%
CC1(C(=O)NS(=O)(=O)c2ccccc2)CCN1C(=O)C1CCCCC1 (stereo unspecified) -2.7%
CCN(c1ccccc1)S(=O)(=O)c1cc2c(cc1C)n(C)c(=O)c(=O)n2C -1.8%
CCCCCCCCc1c(O)nc(-n2[nH]c(C)c(CCO)c2=O)[nH]c1=O 11.1%
Cc1cc2nc(-c3ccco3)c(Cc3cccc(F)c3)n2c(C)c1Br 11.6%
O=C(Nc1cccc(C(=O)O)c1)/C(=C\c1ccccc1)NC(=O)c1ccc(Br)o1 1.3%
COc1ccc(NC(=O)C(CC(C)C)NS(=O)(=O)c2ccc3c(c2)CCN3C(C)=O)cc1OC (stereo unspecified) 6.4%
Cc1cccc(NC(=O)CSc2nnc(CCNC(=O)OC(C)(C)C)o2)c1C -2.3%
C=CC1=C(C(=O)O)N2C(=O)[C@@H](NC(=O)/C(=N\OCC(=O)O)c3csc(N)n3)[C@H]2SC1 -0.3%
Cc1cc(/C=N/NC(=O)CC2(C)OCCO2)c(C)n1-c1ccc(Cl)c(Cl)c1 4.1%
CCN(C(=O)COc1ccc(C(=O)c2ccccc2)cc1)c1ccccc1 -0.2%
CCOC(=O)CN(C(=O)COc1nc(C)cc(C)c1C#N)c1ccc(Cl)cc1 1.3%
COc1ccc(C2CC(c3ccccc3)=NN2C(=O)c2ccc(Cl)c([N+](=O)[O-])c2)cc1 (stereo unspecified) -5%
CN(C)C(=O)c1ccc(NC(=O)c2ccccc2-c2ccccc2)cc1 7%
Cc1c(NC(=O)CSc2nnnn2-c2ccc(C(=O)O)cc2)c(=O)n(-c2ccccc2)n1C -4.2%
CCC(C)N1CC(=O)N2Cc3[nH]c4ccccc4c3C[C@H]2C1=O (stereo partly specified) 7.3%
CCOC(=O)c1ccc2c(c1)nc(SCC(=O)NC(C)C)n2CC -1.6%
Cc1ccc(OCCCC(=O)Nc2ccc(N3CCOCC3)cc2)cc1 1.7%
CC1CCC2(CC1)NC(=O)N(CC(=O)NCc1ccco1)C2=O (stereo unspecified) 7.9%
O=C(O)CCCCOn1ccnc1 -5.3%
Cc1cccc(OCCC(=O)Nc2cc(S(=O)(=O)N3CCCCC3)ccc2N2CCOCC2)c1 2%
COc1cccc2c1OCC1COc3c(c(=O)n(C)c(=O)n3C)C21 (stereo unspecified) -1.5%
CC(C)C(NC(=O)c1cccc(S(=O)(=O)N2CCOCC2)c1)C(=O)NCCc1ccccn1 (stereo unspecified) -2.1%
COc1cccc(NC(=O)CC(c2ccc(OC(C)C)cc2)c2ccccc2OC)c1 (stereo unspecified) -1.6%
CN(C(=O)c1c(Cl)cnn1C)C12CC3CC(CC(C3)C1)C2 0.7%
CCC(=O)N1CCC(C(N)=O)(N2CCCCC2)CC1 -4.7%
Cc1ccc(Nc2nc(N)nc(CSc3nnc(C)s3)n2)cc1 -0.4%
Cc1ccc(NC(=O)CN2CCc3ccccc3C2)cc1C 7.2%
CC(C)c1ccc(C=NNc2ccc([N+](=O)[O-])cn2)cc1 3.1%
O=C(Nc1cc(Br)ccc1F)c1nc[nH]c1C(=O)NCc1ccccc1 -6.2%
Cc1cc(C)c2c(=O)[nH]c(SCC(=O)Nc3ccc(Br)cc3)nc2n1 2.1%
C/C(=N/NS(=O)(=O)c1ccccc1)c1ccc(NC(=O)C(F)(F)F)cc1 -2%
COc1ccc(OC(C)C(=O)Nc2cccnc2)cc1 (stereo unspecified) -6%
O=C(CN1CCCC1)Nc1sc2c(c1C(=O)Nc1ccccc1)CCCC2 -13.4%
CCCCc1nc(NCCN)c(C#N)c2c1CSC(C)(C)C2 0.8%
CSc1ccc(C#N)cc1NC(=O)c1cccc(Cl)c1 7.6%
